For five compounds, composite z-score and z-score results are on record in PubChem BioAssay.

The source made the active and inactive calls.

The nature of experiment [1]: small molecules captured by biotinylated probe aFSTL3 – biochemical, small-molecule microarray, fluorescence 635/667, stem cell growth factor project, primary screen (AID 1064).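 Further: measures binding of the biotinylated anti-FSTL3 antibody to printed compounds.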 The following applies: higher = more signal.
A short description of experiment [2]: binders from COS7 lysate, DM2A8 probe, primary screen, torsin A project, cell lysate, small-molecule microarray, fluorescence 635/667 (AID 1065). The following applies: higher = more signal, COS7 lysate expressing mutant human TOR1A.
The nature of experiment [3]: small molecules captured by biotinylated probe aFGF2 – biochemical, small-molecule microarray, fluorescence 635/667, stem cell growth factor project, primary screen (AID 1067).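 Further: measures binding of biotinylated aFGF2 protein to printed compounds on slides; z-score merges feature fluorescence and signal-to-noise across triplicate slides.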 The settings on record: higher = more signal.
The nature of experiment [4]: small molecules captured by biotinylated probe aFGF10 – biochemical, small-molecule microarray, fluorescence 635/667, stem cell growth factor project, primary screen (AID 1071).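 Further: score merges 667 nm spot intensity and signal to noise from triplicate slides.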 The following applies: higher = more signal.
Experiment [5] has as its target Neurogenic locus notch homolog protein 2 (Homo sapiens) (UniProt Q04721). Kind of experiment: small molecules binding Notch2 protein – biochemical, small-molecule microarray, 635 nm fluorescence, stem cell growth factors, primary screen (AID 1073). The following applies: higher = more signal.
The target of experiment [6] is Pro-neuregulin-1, membrane-bound isoform (Homo sapiens) (UniProt Q02297). The experiment can be described thus: small molecules binding neuregulin-1 protein – biochemical, small-molecule microarray, fluorescence 635/667, psychiatric disease protein project, primary screen (AID 1075).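 Further: score combines 667 nm spot fluorescence with signal to noise.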 The following applies: NRG1 binding, 635 nm fluorescence, higher = more signal.
For experiment [7], the system named is Neuregulin-1 EGF-like domain. The experiment can be described thus: small molecules binding NRG1 EGF domain – biochemical, small-molecule microarray, 635 nm fluorescence, primary screen (AID 1081).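 Further: binding of the protein to compounds printed on small-molecule microarray slides.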 The settings on record: higher = more signal.
Experiment [8] in a line: FRG1 expression reporter modulators in myotubes – cell-based, C2C12 myotubes, firefly/Renilla luciferase, luminescence, FRG1 inhibition for FSHD, primary screen (AID 1084). The settings on record: FRG1 promoter luciferase, higher = more signal, called active from +8 up or from −8 down.
The nature of experiment [9]: small molecules captured by biotinylated probe aFST – biochemical, small-molecule microarray, fluorescence 635/667, stem cell growth factor project, primary screen (AID 1086).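 Further: score merges 667 nm fluorescence with signal-to-noise of each printed compound spot.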 The settings on record: higher = more signal.
Experiment [10] in a line: binders of probe aHhip on microarray, primary screen, stem cell growth factor project, biochemical, small-molecule microarray, fluorescence 635/667 (AID 1087).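 Further: score merges spot fluorescence at 667nm with spot signal to noise ratio.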 The settings on record: higher = more signal.
The test system of experiment [11] is PRMT1 (protein arginine N-methyltransferase 1). The experiment can be described thus: small molecules binding arginine methyltransferase PRMT1 – biochemical, small-molecule microarray, 635 nm fluorescence, primary screen (AID 1088).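 Further: binding of Prmt1 protein to compounds spotted on small-molecule microarray slides.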 The settings on record: higher = more signal.
The nature of experiment [12]: growth effects on S. cerevisiae YJM789 – YJM789 clinical isolate, OD600, 24 h, basal, primary screen (AID 1089).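 Further: growth of clinical yeast isolate S. cerevisiae YJM 789 seeded 1000 cells per well; test concentration not given here.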 The settings on record: higher = more signal, called active from +8 up or from −8 down.
Experiment [13] in a line: S. pombe growth modifiers, basal conditions – strain 972, OD600, 24 h, no modulator, primary screen (AID 1090).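 Further: basal condition with compound alone and no growth modifier present; test concentration not given here.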 The following applies: S. pombe 972 growth, higher = more signal, called active from +8 up or from −8 down.
A short description of experiment [14]: budding yeast growth modifiers under rapamycin – strain BY4716, OD600, 96 h, primary screen (AID 1091). Further: test concentration not given here. The settings on record: S. cerevisiae BY4716 + rapamycin, higher = more signal, called active from +8 up or from −8 down.
Experiment [15] has as its target Torsin-1A-interacting protein 2 (Homo sapiens) (UniProt Q8NFQ8). The experiment can be described thus: small molecules binding lysate-expressed LULL1 – cell lysate, human LULL1 lysate, 635/667 nm fluorescence, primary screen (AID 1092).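 Further: probe is lysate of COS7 cells overexpressing human LULL1; score merges per-feature 667 nm fluorescence with signal-to-noise.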 The following applies: small-molecule microarray, hLULL1 lysate binding, 635 nm fluorescence; higher = more signal.
Experiment [16] is described as follows: optical density change of DRC41 E. coli – strain DRC41, OD650, 24 h, E. coli filamentation project, primary screen (AID 1093).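 Further: MC1000 strain lacking acrAB efflux and sulA so SOS filamentation is blocked; test concentration not given here.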 The following applies: E. coli DRC41 growth, higher = more signal, called active from +8 up or from −8 down.
A short description of experiment [17]: probe aLefty2 binding to arrayed compounds – biochemical, biotinylated probe, 635/667 nm fluorescence, primary screen (AID 1094).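 Further: score merges spot fluorescence near 667 nm with spot signal-to-noise ratio.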 The following applies: small-molecule microarray, higher = more signal.
For experiment [18], the system named is Noggin (protein binding on small-molecule microarray). The experiment can be described thus: small molecules binding Noggin protein – biochemical, 635/667 nm fluorescence, primary screen (AID 1095).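 Further: score merges 667 nm feature fluorescence with signal to noise over triplicate slides.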 The following applies: 635 nm fluorescence, higher = more signal.
The target of experiment [19] is Neurogenic locus notch homolog protein 3 (Homo sapiens) (UniProt Q9UM47). Kind of experiment: small molecules binding NOTCH3 protein – biochemical, 635/667 nm fluorescence, primary screen (AID 1096). The settings on record: small-molecule microarray, 635 nm fluorescence, higher = more signal.
Experiment [20] in a line: probe aEGFR binding to arrayed compounds – biochemical, biotinylated probe, 635/667 nm fluorescence, primary screen (AID 1097).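 Further: probe is a biotinylated anti-EGFR antibody binding compounds printed on slides; score combines fluorescence near 667 nm and signal to noise of each spot.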 The settings on record: small-molecule microarray, higher = more signal.

Chain of Neurogenic locus notch homolog protein 2 (Homo sapiens) (Q04721 whole entry, looked up, canonical isoform): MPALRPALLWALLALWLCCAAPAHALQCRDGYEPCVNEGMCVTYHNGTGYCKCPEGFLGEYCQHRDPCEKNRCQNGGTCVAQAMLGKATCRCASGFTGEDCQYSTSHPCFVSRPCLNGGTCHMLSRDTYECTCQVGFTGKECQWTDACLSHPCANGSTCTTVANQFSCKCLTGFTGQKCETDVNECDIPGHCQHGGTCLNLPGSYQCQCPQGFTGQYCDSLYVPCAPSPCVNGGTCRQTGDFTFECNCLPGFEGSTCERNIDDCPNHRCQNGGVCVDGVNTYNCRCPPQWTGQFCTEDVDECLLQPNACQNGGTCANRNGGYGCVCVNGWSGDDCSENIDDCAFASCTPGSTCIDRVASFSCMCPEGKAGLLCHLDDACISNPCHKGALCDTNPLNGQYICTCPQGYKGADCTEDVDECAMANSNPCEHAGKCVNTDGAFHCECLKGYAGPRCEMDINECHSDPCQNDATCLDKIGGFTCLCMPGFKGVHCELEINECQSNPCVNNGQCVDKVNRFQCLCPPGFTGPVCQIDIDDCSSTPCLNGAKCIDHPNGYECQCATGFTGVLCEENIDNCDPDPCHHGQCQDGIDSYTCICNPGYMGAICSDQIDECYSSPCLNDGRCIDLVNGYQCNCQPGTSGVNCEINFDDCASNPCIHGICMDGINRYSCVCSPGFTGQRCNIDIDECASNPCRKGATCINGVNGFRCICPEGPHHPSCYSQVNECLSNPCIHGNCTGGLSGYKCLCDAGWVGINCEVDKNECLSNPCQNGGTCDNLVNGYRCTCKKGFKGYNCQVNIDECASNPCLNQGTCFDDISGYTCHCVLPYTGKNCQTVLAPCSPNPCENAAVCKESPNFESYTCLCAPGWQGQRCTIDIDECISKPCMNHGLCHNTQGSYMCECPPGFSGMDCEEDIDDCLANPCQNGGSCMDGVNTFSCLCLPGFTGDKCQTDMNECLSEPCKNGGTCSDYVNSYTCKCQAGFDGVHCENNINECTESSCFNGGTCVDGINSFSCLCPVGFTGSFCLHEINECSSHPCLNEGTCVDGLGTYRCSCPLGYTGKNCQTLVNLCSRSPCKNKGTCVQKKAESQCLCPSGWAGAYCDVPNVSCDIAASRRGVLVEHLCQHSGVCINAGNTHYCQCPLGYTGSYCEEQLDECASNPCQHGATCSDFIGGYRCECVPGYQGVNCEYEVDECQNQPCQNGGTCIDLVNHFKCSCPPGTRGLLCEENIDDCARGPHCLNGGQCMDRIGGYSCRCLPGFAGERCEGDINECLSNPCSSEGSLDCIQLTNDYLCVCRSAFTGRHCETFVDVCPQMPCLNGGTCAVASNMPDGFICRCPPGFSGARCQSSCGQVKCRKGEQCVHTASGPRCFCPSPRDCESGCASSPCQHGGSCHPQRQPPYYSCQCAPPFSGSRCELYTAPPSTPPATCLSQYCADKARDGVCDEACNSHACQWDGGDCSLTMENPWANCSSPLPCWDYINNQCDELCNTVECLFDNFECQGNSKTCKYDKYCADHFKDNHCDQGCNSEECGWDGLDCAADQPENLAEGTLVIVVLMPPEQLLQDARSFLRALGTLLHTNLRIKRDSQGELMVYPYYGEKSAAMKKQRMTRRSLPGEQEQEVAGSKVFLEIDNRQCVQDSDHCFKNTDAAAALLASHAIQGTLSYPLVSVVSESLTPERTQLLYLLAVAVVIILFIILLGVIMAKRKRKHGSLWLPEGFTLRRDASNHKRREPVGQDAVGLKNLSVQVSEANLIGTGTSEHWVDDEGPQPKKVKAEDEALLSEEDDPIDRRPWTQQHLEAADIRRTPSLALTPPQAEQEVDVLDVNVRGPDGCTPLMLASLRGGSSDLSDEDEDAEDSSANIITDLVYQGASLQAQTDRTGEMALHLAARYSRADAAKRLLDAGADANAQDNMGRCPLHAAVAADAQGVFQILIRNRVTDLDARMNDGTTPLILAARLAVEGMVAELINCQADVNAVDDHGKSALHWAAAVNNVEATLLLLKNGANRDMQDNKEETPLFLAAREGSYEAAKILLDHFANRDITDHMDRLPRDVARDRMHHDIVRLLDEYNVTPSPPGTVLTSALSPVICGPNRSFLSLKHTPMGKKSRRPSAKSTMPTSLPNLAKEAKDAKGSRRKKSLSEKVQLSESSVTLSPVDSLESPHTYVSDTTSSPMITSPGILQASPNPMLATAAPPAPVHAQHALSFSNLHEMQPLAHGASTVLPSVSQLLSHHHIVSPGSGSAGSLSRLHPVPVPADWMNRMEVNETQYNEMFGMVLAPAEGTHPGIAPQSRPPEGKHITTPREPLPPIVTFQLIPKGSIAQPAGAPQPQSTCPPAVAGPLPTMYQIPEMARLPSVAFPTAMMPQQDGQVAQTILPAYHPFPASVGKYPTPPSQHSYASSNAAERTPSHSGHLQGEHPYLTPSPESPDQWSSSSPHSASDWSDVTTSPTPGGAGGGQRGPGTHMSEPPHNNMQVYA
Chain of Neurogenic locus notch homolog protein 3 (Homo sapiens) (Q9UM47 whole entry, looked up): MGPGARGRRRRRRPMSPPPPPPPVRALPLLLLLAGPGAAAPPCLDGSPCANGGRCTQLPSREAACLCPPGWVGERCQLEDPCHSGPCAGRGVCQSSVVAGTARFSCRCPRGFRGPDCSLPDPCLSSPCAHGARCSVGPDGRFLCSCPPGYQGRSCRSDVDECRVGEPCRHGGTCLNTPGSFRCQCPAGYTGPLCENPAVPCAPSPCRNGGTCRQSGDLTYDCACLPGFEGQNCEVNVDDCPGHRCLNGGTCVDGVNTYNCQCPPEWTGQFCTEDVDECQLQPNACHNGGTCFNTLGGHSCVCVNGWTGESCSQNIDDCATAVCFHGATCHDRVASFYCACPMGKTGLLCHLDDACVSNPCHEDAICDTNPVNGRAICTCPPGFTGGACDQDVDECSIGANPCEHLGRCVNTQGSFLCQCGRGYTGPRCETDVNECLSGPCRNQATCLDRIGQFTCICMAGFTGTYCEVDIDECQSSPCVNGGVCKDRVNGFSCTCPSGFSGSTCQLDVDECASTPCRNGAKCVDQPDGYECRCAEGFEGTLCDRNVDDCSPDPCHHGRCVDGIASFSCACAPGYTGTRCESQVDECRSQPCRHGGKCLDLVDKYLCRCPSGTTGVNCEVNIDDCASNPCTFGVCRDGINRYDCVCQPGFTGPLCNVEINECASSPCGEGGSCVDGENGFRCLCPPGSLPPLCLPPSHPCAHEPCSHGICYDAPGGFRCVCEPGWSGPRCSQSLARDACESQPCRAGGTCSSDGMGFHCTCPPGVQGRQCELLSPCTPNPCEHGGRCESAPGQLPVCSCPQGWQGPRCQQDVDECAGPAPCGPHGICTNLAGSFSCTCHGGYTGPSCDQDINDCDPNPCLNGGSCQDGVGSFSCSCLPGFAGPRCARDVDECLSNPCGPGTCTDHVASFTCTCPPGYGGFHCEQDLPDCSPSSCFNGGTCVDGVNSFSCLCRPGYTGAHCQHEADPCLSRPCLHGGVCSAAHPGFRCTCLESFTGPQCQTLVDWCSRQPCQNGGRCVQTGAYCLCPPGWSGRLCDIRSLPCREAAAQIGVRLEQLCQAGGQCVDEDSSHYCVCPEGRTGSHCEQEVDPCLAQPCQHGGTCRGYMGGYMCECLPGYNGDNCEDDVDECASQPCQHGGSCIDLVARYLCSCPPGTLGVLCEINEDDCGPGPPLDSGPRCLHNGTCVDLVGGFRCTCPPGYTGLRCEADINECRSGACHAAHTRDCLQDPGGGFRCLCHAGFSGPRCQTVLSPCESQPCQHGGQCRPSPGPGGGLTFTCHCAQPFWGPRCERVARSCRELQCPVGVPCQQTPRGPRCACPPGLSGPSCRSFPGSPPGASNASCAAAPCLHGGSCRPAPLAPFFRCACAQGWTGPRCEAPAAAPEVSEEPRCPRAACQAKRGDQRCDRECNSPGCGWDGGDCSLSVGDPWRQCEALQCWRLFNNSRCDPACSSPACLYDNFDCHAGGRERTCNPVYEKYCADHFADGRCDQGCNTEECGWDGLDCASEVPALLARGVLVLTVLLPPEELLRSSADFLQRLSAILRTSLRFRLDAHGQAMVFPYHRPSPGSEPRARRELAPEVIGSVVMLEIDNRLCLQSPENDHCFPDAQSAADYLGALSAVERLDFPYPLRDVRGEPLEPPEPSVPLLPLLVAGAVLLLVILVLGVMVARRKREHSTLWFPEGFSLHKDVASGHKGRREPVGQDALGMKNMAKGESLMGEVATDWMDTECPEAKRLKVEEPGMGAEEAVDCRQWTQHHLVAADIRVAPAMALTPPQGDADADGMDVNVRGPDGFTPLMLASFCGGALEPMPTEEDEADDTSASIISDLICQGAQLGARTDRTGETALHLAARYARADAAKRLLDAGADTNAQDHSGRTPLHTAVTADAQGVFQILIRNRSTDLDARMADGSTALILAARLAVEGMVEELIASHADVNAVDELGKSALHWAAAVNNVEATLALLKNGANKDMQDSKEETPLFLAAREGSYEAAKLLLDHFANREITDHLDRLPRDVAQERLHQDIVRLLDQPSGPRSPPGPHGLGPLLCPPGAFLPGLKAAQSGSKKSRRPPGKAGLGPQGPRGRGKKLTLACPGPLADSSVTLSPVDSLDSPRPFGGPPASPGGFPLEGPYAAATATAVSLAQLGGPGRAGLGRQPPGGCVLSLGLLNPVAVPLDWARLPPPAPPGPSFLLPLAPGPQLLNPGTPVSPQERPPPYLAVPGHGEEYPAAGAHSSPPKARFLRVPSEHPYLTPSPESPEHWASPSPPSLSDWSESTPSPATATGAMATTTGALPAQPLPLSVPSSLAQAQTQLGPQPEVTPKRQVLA

As for `CCCCN1CC=CC23O[C@@H]4/C=C\CCC(C)OC(=O)C4[C@H]2C(=O)N(CCCCCO)[C@@H]3C1=O` (stereo not given in full), the composite z-score in [1] was 0.141; in experiment [2], -0.421; in [3] it was -0.132; in experiment [4], -1.16; in experiment [5], -0.784; in [6], 0.768. For the same compound, the composite z-score was 0.178 in experiment [7]; -0.526 in experiment [9]; -0.0994 in experiment [10]; 0.445 in experiment [11]; 1.72 in [15]; -0.205 in [17]. The composite z-score in [18] was -0.976; in experiment [19] it was -0.292; in [20], -0.227. Moreover, the z-score in experiment [8] is 0.464 (inactive); in [12], -0.402 (inactive); in experiment [13] it was -0.831 (inactive); in experiment [14] it was -0.868 (inactive); in [16], 0.0029 (inactive).

Turning to `COCCOC(=O)N1C(=O)[C@@]2(c3cc(C#CC4=CCCCC4)ccc31)[C@H](C(=O)Nc1nc3ccccc3s1)[C@H]1C(=O)O[C@H](c3ccccc3)[C@H](c3ccccc3)N1[C@@H]2c1ccc(OCCO)cc1`, the composite z-score in experiment [1] was -0.152; in [2], 0.471; in [3] it was -0.0009; in [4], 0.427; in experiment [5], 1.12; in [6], 0.342. The composite z-score is 0.899 in [7]; 0.146 in experiment [9]; -0.0994 in experiment [10]; 1.58 in [11]; 1.82 in [15]; -0.119 in [17]. Further, the composite z-score in experiment [18] is 1.23; in experiment [19] it was 1.14; in [20], -0.0238. The z-score in experiment [8] is 2.19 (inactive); in experiment [12], 2.47 (inactive); in [13], 1.97 (inactive); in experiment [14] it was 2.07 (inactive); in experiment [16], 0.373 (inactive).

On to `COC(=O)[C@@]1(Cc2ccccc2)[C@H]2c3cc(C(=O)N(C)C)n(CCSCCO)c3C[C@H]2CN1C(=O)c1ccccc1`, for which the composite z-score was -0.303 in experiment [1]; 1.07 in experiment [2]; 0.0413 in [3]; 0.689 in experiment [4]; 1.17 in experiment [5]; 1.28 in experiment [6]. Further, the composite z-score is 1.24 in [7]; 0.335 in experiment [9]; 0.347 in experiment [10]; -0.0249 in experiment [11]; 3.09 in experiment [15]; 0.172 in [17]. In addition, the composite z-score is -0.411 in [18], -0.0488 in experiment [19] and 0.0239 in experiment [20]. The z-score in experiment [8] is 1.27 (inactive); in experiment [12], -0.177 (inactive); in experiment [13] it was 0.536 (inactive); in experiment [14], -0.694 (inactive); in experiment [16], -0.842 (inactive).

Turning to `CC1CC/C=C\[C@H]2OC34C=CCN(Cn5nnc6ccccc65)C(=O)[C@H]3N(C(CO)C(C)C)C(=O)[C@@H]4C2C(=O)O1` (stereo not given in full), the composite z-score is 0.0351 in experiment [1]; -0.804 in experiment [2]; -0.175 in experiment [3]; -0.266 in experiment [4]; 0.145 in experiment [5]; 1.22 in experiment [6]. Also, the composite z-score in experiment [7] is 1.42; in experiment [9], -0.314; in experiment [10], 0.0505; in [11] it was 1.34; in [15] it was 3.28; in experiment [17] it was 0.0723. Besides, the composite z-score in experiment [18] was -0.772; in experiment [19], 0.113; in experiment [20] it was -0.0987. Moreover, the z-score was 0.298 (inactive) in experiment [8]; -0.973 (inactive) in [12]; -1.02 (inactive) in experiment [13]; -0.931 (inactive) in experiment [14]; 0.309 (inactive) in experiment [16].

For `CN(C)CCCC[C@@H]1NC(=O)[C@H]2C[C@@H](C(=O)NCCCCCNC(=O)CS)[C@@H](c3cccc(OCCO)c3)N2C1=O`, the composite z-score in [1] was -0.23; in [2], 0.411; in [3] it was -0.0785; in experiment [4], -0.0727; in [5] it was -0.21; in [6] it was 0.727. For the same compound, the composite z-score in experiment [7] is 1.27; in experiment [9], 0.0184; in [10], -0.305; in experiment [11], 1.18; in experiment [15] it was 2.79; in experiment [17] it was 0.0144. In addition, the results for the composite z-score in [18], in experiment [19] and in experiment [20] were 1.54, 0.534 and -0.136, respectively. The z-score is 0.498 (inactive) in experiment [8]; -1.14 (inactive) in [12]; -1.3 (inactive) in experiment [13]; -0.296 (inactive) in experiment [14]; -0.328 (inactive) in experiment [16].
